Test results taken from PubChem BioAssay (NCI).
Compounds without any hit were thinned out: in the full panel of roughly 83,000, 20% have a hit.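 Percent growth is the endpoint: 0 to 100 indicates growth inhibition (40 means 60% inhibition), 0 means no net growth, and negative values indicate cell death.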 Active and inactive are the calls of the source. Rule for the calls: active = growth percent below 10; inactive = the rest.

How the values were obtained:
Test in all cases: NCI-60 one-dose screen, 48 h (100 = growth as untreated, 0 = no growth, -100 = all killed)
Settings in all cases: 10 µM unless noted
[1] = test system: NCI-H23 lung
[2] = test system: NCI-H226 lung
[3] = test system: NCI-H322M lung
[4] = test system: HOP-62 NSCLC
[5] = test system: HOP-92 NSCLC
[6] = test system: NCI-H522 lung
[7] = test system: A549/ATCC NSCLC
[8] = test system: 786-0 renal
[9] = test system: COLO 205 colon

Measured: growth

N#Cc1c2c(nc3n[nH]c(N)c13)CCCC2
inactive: [1] 99.6% | [2] 110% | [3] 128% | [4] 100% | [5] 79% | [6] 104% | [7] 108% | [8] 106% | [9] 148%

CC[C@H](Nc1ncnc(N)c1C(N)=O)c1nc2cccc(NCc3ccc(C(=O)NO)cc3)c2c(=O)n1-c1ccccc1
inactive: [1] 91.7% | [2] 102% | [3] 86.9% | [4] 78% | [5] 21.5% | [6] 35.9% | [7] 98.2% | [8] 90.3% | [9] 78.3%

O=C1/C(=C\c2cn(C(=O)c3ccc(Cl)cc3)c3ccccc23)c2ccccc2N1c1c(Cl)cccc1Cl
inactive: [1] 97.2% | [2] 94.9% | [3] 112% | [4] 94.2% | [6] 90.9% | [7] 110% | [8] 90.7% | [9] 123%

O=C1c2cccnc2C(=O)c2c1c(C(=O)OCCN1CCOCC1)c1ccccn21
active: [1] -38.4% | [2] -28.4% | [3] -55.4% | [4] -34% | [5] 8.96% | [6] -30.2% | [7] -48.7% | [8] 2.64% | [9] -53.5%

O=C(O)c1cccc2c1-c1ccccc1C2=O
inactive: [1] 98.4% | [2] 91.6% | [3] 83.9% | [4] 95.3% | [6] 88.2% | [7] 101% | [8] 102% | [9] 99.8%

Clc1cccc(Nc2nc(Nc3cnc4ccccc4c3)c3[nH]cnc3n2)c1
inactive: [1] 84.3% | [2] 72.3% | [3] 89.1% | [4] 59.9% | [6] 61.9% | [7] 74.4% | [8] 109% | [9] 79.8%
active: [5] 7.57%

O=C1/C(=C/c2ccccc2)CN(CCC(=O)N2C/C(=C\c3ccccc3)C(=O)/C(=C/c3ccccc3)C2)C/C1=C\c1ccccc1
inactive: [1] 85.4% | [2] 84.7% | [3] 90.4% | [4] 118% | [5] 63.1% | [6] 53.9% | [7] 88.2% | [8] 73% | [9] 82.4%

O=C1O[C@H]([C@H](O)CO)C(O)=C1O
inactive: [1] 97.7% | [2] 103% | [3] 104% | [4] 107% | [5] 109% | [6] 88.4% | [7] 104% | [8] 103% | [9] 107%

Cc1sc2nc3[nH]/c(=C\c4ccc(Cl)cc4)c(=O)n3c(=O)c2c1C
inactive: [1] 103% | [2] 100% | [3] 103% | [4] 110% | [5] 92.7% | [6] 88.1% | [8] 95.1% | [9] 112%

CSc1ncnc2c1ncn2C1CCCO1 (stereo not given)
inactive: [1] 96.1% | [2] 90.1% | [3] 90.9% | [4] 99.7% | [5] 141% | [6] 121% | [7] 106% | [8] 104% | [9] 119%

COc1ccc2nc3cc(Cl)ccc3c(N3CCN(c4nccc(NCc5ccccc5)n4)CC3)c2c1
active: [6] -0.14%
inactive: [1] 73.2% | [2] 96.4% | [3] 89.4% | [4] 35.9% | [5] 69.1% | [7] 78.3% | [8] 79% | [9] 82.1%

Nc1ccc2c(c1)C(=O)NC2=O
inactive: [1] 91.7% | [2] 96.2% | [3] 108% | [4] 93.1% | [5] 151% | [6] 99.3% | [7] 105% | [8] 110% | [9] 106%

COc1nc2c(cc1S(=O)(=O)c1ccccc1)CCc1c-2cnn1-c1ccc(Cl)cc1
inactive: [1] 89.5% | [2] 92.1% | [3] 101% | [4] 86.5% | [5] 80.3% | [6] 81.1% | [7] 95.4% | [8] 79.5% | [9] 118%

O=c1c2cccc3c(NC4CCCCC4)ccc(c32)c2nc3ccccc3n12
inactive: [1] 46% | [2] 72% | [3] 82.3% | [4] 90.6% | [5] 48.4% | [6] 61.5% | [7] 66.5% | [8] 108% | [9] 75.6%

COc1cc(OC)c(/C=C/C(=O)c2c(OC)cc(OC)cc2OC)c(OC)c1
inactive: [2] 36.1% | [3] 21.4% | [4] 27% | [5] 130% | [7] 25.1% | [8] 29%
active: [1] 6.77% | [6] 2.82% | [9] -6.76%

Oc1cc(O)c2c(=S)cc(-c3ccc(Cl)cc3)oc2c1
inactive: [2] 73.6% | [3] 60.4% | [4] 46.4% | [7] 53.6% | [8] 74.6% | [9] 85.8%
active: [1] 4.05% | [5] -21.9% | [6] -1.71%

Cc1ccc(-c2nc(/C=N/Nc3cc(C)nc4ccc(Br)cc34)c(C)o2)cc1
active: [3] -36.8% | [6] -67.1% | [7] -56.1% | [8] -67% | [9] -68.6%
inactive: [1] 79.2% | [2] 86.6% | [4] 97.7% | [5] 18.9%

Cc1cc(OCc2ccc(C(F)(F)F)cc2)c2c(c1)C(=O)C=C(NCCN1CCCC1)C2=O
active: [9] -77.4%
inactive: [1] 84.5% | [2] 93% | [3] 80.9% | [4] 83.1% | [5] 60.1% | [6] 87.6% | [7] 54.3% | [8] 58.5%

COc1cccc(/C=C2/C(=O)N(Cc3ccco3)SC2=S)c1OC
inactive: [1] 108% | [2] 101% | [3] 98.7% | [4] 105% | [5] 93% | [6] 83.7% | [7] 100% | [8] 101% | [9] 111%

C=C1CCC2C3(C)COC(c4ccc(SC)cc4)OC3CCC2(C)C1C/C=C1/C(=O)OCC1O (stereo not given)
inactive: [1] 44.9% | [2] 48.7% | [3] 102% | [4] 107% | [5] 81.7% | [6] 73.3% | [7] 83.6% | [8] 78.4% | [9] 72.3%

O=C(/C=C\c1cccc([N+](=O)[O-])c1)c1ccccc1
active: [5] -27% | [6] -5.55% | [9] -71%
inactive: [1] 81.3% | [2] 70.3% | [3] 96.1% | [4] 90.8% | [8] 13.2%
